According to PubChem BioAssay AID485313 (National Center for Advancing Translational Sciences (NCATS), 2010):
Among all 320,000 compounds or so, about 7,600 (2.4%) were called active. Another 3% or so got no clear call; they are omitted. Calls follow the shape of the dose curve; as a rule, active = well fitted activation curve with a large enough effect; inconclusive = small, poorly fitted or top-dose-only effect; inactive = no such curve, though single readings can be large or run the other way. Many of the other results were omitted from the sample, so actives are more common in it than they were.

test: qHTS Assay for NPC1 Promoter Activators; conditions: Huh7 NPC1 promoter luciferase reporter, 24 h; series mostly up to 9.22 µM; activation: at the top concentration; also: nearly all actives have a fitted effect of over 60% in size;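 as to activation: reporter is driven by a mutant NPC1 promoter; % of control where 0% means no effect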
In short: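 Readout is luciferase luminescence, reflecting NPC1 promoter activation in stably transfected Huh7 cells after 24 h compound exposure at 37 °C in reduced-serum medium with 10% FBS.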
Potency is read from the fitted curve at half-maximal effect.

activation, inactive:
Cc1ccc(S(=O)(=O)N2CCOCC2)cc1NC(=O)COC(=O)c1cnccn1 -3.31%
Cc1ccc(F)cc1S(=O)(=O)Nc1cccc(C(=O)N2CCCC(C(N)=O)C2)c1 (stereo unspecified) -1.37%
Cc1ccc(NC(=O)Cn2c(C)csc2=O)cc1 13.8%
CN(C)CCn1c(=S)[nH]c2ccc(Cl)cc2c1=O -4.42%
CCOC(=O)N1CCC(NC(=O)c2cnn3ccccc23)CC1 -0.0909%
C(=N/Nc1cc(N2CCOCC2)nc(N2CCOCC2)n1)/c1ccccc1 -0.933%
COc1cc(C(=O)Nc2ncccc2C)ccc1OCC(=O)N1CCOCC1 -2.59%
N#CC1(NC(=O)COC(=O)CSc2ccc(F)cc2)CCCCC1 -1.38%
CC(C(=O)N(C)CC(=O)Nc1ccccc1C(F)(F)F)N1C(=O)c2ccccc2C1=O (stereo unspecified) -1.83%
Cc1ccc(NC(=O)c2cccs2)cc1S(=O)(=O)N(C)C 1.03%
COc1cc(C(=O)OCC(=O)NC23CC4CC(CC(C4)C2)C3)cc(OC)c1OC 0.787%
CC(C)N(C(=O)CN1CCN(S(=O)(=O)c2ccc(Br)s2)CC1)C(C)C -2.79%
COc1cccc(NC(=O)c2ccc(Cn3cc([N+](=O)[O-])cn3)o2)c1 -0.132%
COc1ccc(CNc2nccs2)cc1 21.7%
CCC(=O)Nc1ccc(C(=O)NNC(=O)c2ccc(Cl)cc2)cc1 0.232%
Cc1ccn2cc(C(=O)NC3CCN(Cc4ccccc4)CC3)nc2c1 -3.61%
O=C(/C=C\c1ccc2c(c1)OCO2)NC1(C(=O)Nc2ccc3c(c2)OCCO3)CCCCC1 0.617%
COc1ccc2oc(=O)c(C(=O)N3CCCC3)cc2c1 -0.759%
CN(CC(=O)Nc1ccc(F)cc1)CC(=O)N1CCCCC1 -1.98%
O=C(/C=C/c1ccc2c(c1)OCO2)NCc1ccc(F)cc1 1.01%
CCc1ccccc1NC(=O)CN(C)C(=O)c1cc(C2CC2)nn1-c1ccccc1 -0.178%
O=C(COC(=O)CCCN1C(=O)c2cccc3cccc(c23)C1=O)NC1CCS(=O)(=O)C1 (stereo unspecified) 0.283%
COc1ccccc1N1CCN(C(=O)CSc2ncnc3c2cnn3-c2ccc(C)c(C)c2)CC1 25.1%
CCCN(CC(=O)Nc1ccccc1C)C(=O)c1ccc2[nH]c3c(c2c1)CC(C)CC3 (stereo unspecified) -1.21%
O=C(O)c1cc(S(=O)(=O)Nc2ccc3cn[nH]c3c2)ccc1Br 1.48%
Cc1cccc(-c2oc3ccc(-c4ccc5c(c4)OCO5)cc3c2C#Cc2cncn2C)c1 16.6%
COc1ccc(C[C@H](C(=O)O)N2C(=O)c3ccc(C(=O)O)cc3C2=O)cc1 1.34%
N#Cc1ccc(CN2CCN(CC(=O)Nc3ccccc3C(=O)NC3CC3)CC2)cc1 0.497%
CC(=O)Cn1cnc2c(cnn2-c2ccccc2)c1=O 20.1%
CN(CC(=O)Nc1ccc(F)c(F)c1F)C(=O)C1CC(=O)N(C2CCCC2)C1 (stereo unspecified) 0.171%
COC(=O)Cc1ccc(OC(=O)C2CCN(S(=O)(=O)c3ccc(OC)c(OC)c3)CC2)cc1 -0.239%
COc1ccccc1S(=O)(=O)NCc1ccc(C(=O)N(C)Cc2ccc(F)cc2)cc1 -1.39%
CCN(c1cccc(C)c1)S(=O)(=O)c1ccc(-c2coc(C)n2)cc1 -3.28%
CCN(CC(=O)Nc1ccc(OC)cc1)C(=O)c1ccc(Cl)c(S(=O)(=O)N2CCCC2)c1 -2%
O=C(Nc1ccon1)c1nc[nH]c1C(=O)NCc1ccccc1 0.0628%
CC(C#N)(NC(=O)CN1CCN(S(=O)(=O)c2cc(C(F)(F)F)ccc2Cl)CC1)C1CC1 (stereo unspecified) 4.2%
COc1ccc(/C=N/NC(=O)Nc2ccc3nsnc3c2)c(OC)c1 -0.0419%
COC(=O)Cc1ccc(OCC(=O)NC2CCCC2)cc1 1.62%
CN(CC(=O)Nc1ccc(F)c(F)c1F)C(=O)Cn1cnc2c1c(=O)n(C)c(=O)n2C -0.741%
CC(NC(=O)Nc1cccc([N+](=O)[O-])c1)c1ccc2c(c1)OCO2 (stereo unspecified) -3.91%
CC(C)(C)C(=O)OCc1nc(-c2ccc(O)c(O)c2)cs1 -3.2%
COc1ccc(S(=O)(=O)N2CCN(C(C)C(=O)Nc3ccc(C(C)C)cc3)CC2)cc1 (stereo unspecified) -1.01%
CCn1c2ccc(F)cc2c2nnc(SCCN3CCOCC3)nc21 -1.8%
O=C(C1Cc2ccccc2CN1C(=O)c1ccco1)N1CCN(c2ccccc2)CC1 (stereo unspecified) -0.773%
O=c1ccc2c(-c3ccccc3S(=O)(=O)O)c3ccc(O)c(O)c3oc-2c1O -7.8%
O=C(CSc1nc2ccc([N+](=O)[O-])cc2[nH]1)c1ccc(Cl)cc1 4.6%
COc1ccc(Br)cc1C(=O)NC(=S)Nc1cc(-c2nc3ccccc3[nH]2)ccc1C 11.1%
Cc1nnc2n1N=C(c1ccccc1)CS2 -2.53%
COc1ccc(C(=O)NCc2ccc(C)cc2)cc1S(=O)(=O)N1CCCC1 -2.7%
COc1ccc(NC(=O)CS(=O)(=O)c2ccccc2)cc1 22.2%
Cc1cc(C)n2nc(C(=O)OCC(=O)N(C)CC(=O)Nc3ccc(F)cc3)nc2n1 -10.3%
CCOc1ccc(C(=O)CCC(=O)Nc2ccncc2)cc1 -3.49%
CN(CC(=O)Nc1ccc(OC(F)(F)F)cc1)C(=O)C1CCC1 -1.1%
O=C(NCC1CCCO1)c1cc2c(s1)CCCC2 (stereo unspecified) 12.7% [at 1.84 µM]
CCOc1ccc2nc(NC(=O)c3cc([N+](=O)[O-])ccc3N3CCOCC3)sc2c1 -6.13%
COc1ccc(OC)c(/C=C/C(=O)c2ccc3c(c2)OCO3)c1 18.9%
COc1ccc(OCCNC(=O)c2cc(C3CC3)nc3c2cnn3C(C)C)cc1 -2.78%
Cc1nn2c(=O)cc(COC(=O)c3ccc(NC(=O)C(C)(C)C)cc3)nc2s1 -1.52%
O=C(O)/C=C/c1ccc2c(c1)OCCO2 -0.0021%
CSCCC(NC(=O)c1ccco1)C(=O)NCCc1ccc(F)cc1 (stereo unspecified) 0.568%
CC1Cc2ccccc2N1S(=O)(=O)c1cccc(C(=O)NCC(c2ccco2)N2CCCC2)c1 (stereo unspecified) -3.83%
CCOc1ccc(C(C)NC(=O)CN2C(=O)NC3(CCCCC3)C2=O)cc1OCC (stereo unspecified) -3.59%
Cc1ccsc1C(=O)NC1CCCCC1C (stereo unspecified) 0.949%
COC(=O)c1ccc(OC(=O)c2cnccn2)cc1 0.63%
CC(=O)c1ccc(S(=O)(=O)NCCC(=O)N2CCN(c3ccccn3)CC2)cc1 -0.622%
CCc1ccccc1NC(=O)[C@@H]1CCC(=O)N1C1OC(=O)c2c1ccc(OC)c2OC (stereo partly specified) -0.58%
CNS(=O)(=O)c1ccc(C(=O)NCC(=O)NCCc2ccc3c(c2)OCCO3)cc1 0.876%
COc1ccccc1C(=O)Nc1ccc(OCC(=O)N2CCCCC2)cc1 -1.21%
COc1ccc(CCNC(=O)CCc2ccccc2O)cc1OC 1.23%
CCS(=O)(=O)Nc1cccc(-c2cc(-c3ccccc3)c3cc(C)ccc3n2)c1 0.901%
CN(C)C1=NC[C@H](Cc2ccccc2)N1CCc1ccc(F)cc1 -6.2%
CCOC(=O)c1cc(C(C)C)sc1NC(=O)COC(=O)c1nccnc1N -9.06%
CCOC(=O)c1c(C)[nH]c(C(=O)OCC(=O)N2CCCC2=O)c1C -3.33%
O=c1cc(CCl)nc2scc(-c3ccccc3)n12 -0.115%
CN(CC(=O)NCc1ccc2c(c1)OCO2)CC(=O)Nc1ccc(F)c(F)c1F -0.121%
Cc1ccc(S(=O)(=O)N(Cc2ccc(Cl)cc2)c2ccccc2C(=O)NCc2cccnc2)cc1 -3.62%
COc1ccc(S(=O)(=O)N2CCOCC2)cc1C(=O)Nc1nc2ccccc2s1 -5.34%
Cc1ccccc1-c1nc(C#N)c(NCc2ccco2)o1 -1.82%
COc1ccc(NC(=O)c2ccc(C#CC(C)(C)O)cc2)cc1 8.18%
CN(C(=O)COC(=O)CCCc1c[nH]c2ccccc12)c1c(N)n(Cc2ccccc2)c(=O)[nH]c1=O -3.45%
CC(=O)c1ccc(NC(=O)c2ccc3c(Cl)c4c(nc3c2)CCCC4)cc1 -3.17%
CC(C)CN(C(=O)CSc1ncnc2sccc12)C1CCS(=O)(=O)C1 (stereo unspecified) -2.91%
CCC(=O)c1ccc(OCC(=O)OCC(=O)N2CCc3ccccc3C2)cc1 0.793%
O=c1c2ccccc2ccc2ccc(P(=O)(O)O)cc12 -2.15%
O=C(COC(=O)c1ccc(Oc2ccccc2)cc1)Nc1nnc(-c2ccccc2)o1 6.91%
CC(C)CCN1CCC(C)(NC(=O)c2ccccc2)C1=O (stereo unspecified) 4.78%
CC1CCCCC1NC(=O)NC(=O)COC(=O)C1=NN(c2ccccc2)C(=O)CC1 (stereo unspecified) -3.42%
O=C(Nc1ccncc1)c1ccc([N+](=O)[O-])cc1Cl 1.57%
CCN(C(=O)COC(=O)c1c(C)nn(-c2ccccc2)c1Cl)c1c(N)n(Cc2ccccc2)c(=O)[nH]c1=O -0.895%
Cn1c2cc(B(O)O)sc2c2cnn(Cc3ccccc3F)c(=O)c21 -9.76%

Potency, active:
CC(C)C(=O)Nc1ccc2c(c1)oc1ccccc12 3.55 µM
COc1ccc(CNC(=O)c2ccc3oc(C(C)C)nc3c2)cc1 3.55 µM
Brc1ccccc1C1N=C(c2ccccc2)NO1 (stereo unspecified) 3.98 µM
CC(=O)c1ccc(N2Cc3ccccc3C2)cc1 2.51 µM
CS(=O)(=O)N1CCc2nc(-c3ccccc3)sc2C1 2.51 µM
COc1ccc(-c2nc3n(c2Br)CCC3)cc1 2.82 µM
Cc1cc2nc(SCCN3CCOCC3)[nH]c2cc1C 3.98 µM
COc1ccc(C(=O)Nc2ccc(F)cc2F)cc1 3.16 µM
Cc1cc(C)nc(Nc2n[nH]c(-c3ccccc3N)n2)n1 0.447 µM
CN(C)S(=O)(=O)c1ccc2oc(SCC(=O)Nc3ccccc3F)nc2c1 3.16 µM
COc1ccc(/C=N/OCc2ccccc2C#N)c(OC)c1 3.98 µM
CCCC(=O)N1c2ccc(-c3csc(N)n3)cc2CC1C (stereo unspecified) 2.82 µM
Cn1ccnc1SCC(=O)Nc1ccc2c(c1)OCCO2 2.51 µM
Cn1c(=NC(=O)c2cnccn2)sc2ccccc21 2 µM
CC1CCCN(c2ccc(C(=O)NCCc3ccccc3)cn2)C1 (stereo unspecified) 3.16 µM
CCC(=O)Nc1sc(C(=O)Nc2ccccc2)c(C)c1C(=O)OC 0.794 µM
CC(=O)Nc1cccc(-c2csc(Nc3cccc(C)n3)n2)c1 0.708 µM
COc1ccc(/C=N/Nc2nc3ccccc3o2)cc1OC 2 µM
O=C(c1ccc(F)cc1)N1CCC(n2nnc3ccccc32)CC1 4.47 µM
S=C(c1ccc(-c2ccccc2)o1)N1CCCCC1 2.24 µM
COc1ccc2c(c1OC)C(=O)N(c1ccc(O)cc1)C2 2.82 µM
